# A selection: hits, their analogues and other compounds. The true share with any hit is near 17%.
# TDP1 inh: inhibitors of human tyrosyl-DNA phosphodiesterase TDP1. Q9NUW8. recombinant TDP1, AlphaScreen DNA substrate cleavage. Potency, µM (doses to about 130 µM), for inactives: at the highest dose activity change, negative = inhibition, most hits filed as inhibitors. 350,000 compounds, 0.28% hits; note: % is set by controls: 0 for no effect and ±100 for the full control effect; nearly all actives have a fitted effect of over 40% in size
# Target sequence (Q9NUW8 whole entry, looked up): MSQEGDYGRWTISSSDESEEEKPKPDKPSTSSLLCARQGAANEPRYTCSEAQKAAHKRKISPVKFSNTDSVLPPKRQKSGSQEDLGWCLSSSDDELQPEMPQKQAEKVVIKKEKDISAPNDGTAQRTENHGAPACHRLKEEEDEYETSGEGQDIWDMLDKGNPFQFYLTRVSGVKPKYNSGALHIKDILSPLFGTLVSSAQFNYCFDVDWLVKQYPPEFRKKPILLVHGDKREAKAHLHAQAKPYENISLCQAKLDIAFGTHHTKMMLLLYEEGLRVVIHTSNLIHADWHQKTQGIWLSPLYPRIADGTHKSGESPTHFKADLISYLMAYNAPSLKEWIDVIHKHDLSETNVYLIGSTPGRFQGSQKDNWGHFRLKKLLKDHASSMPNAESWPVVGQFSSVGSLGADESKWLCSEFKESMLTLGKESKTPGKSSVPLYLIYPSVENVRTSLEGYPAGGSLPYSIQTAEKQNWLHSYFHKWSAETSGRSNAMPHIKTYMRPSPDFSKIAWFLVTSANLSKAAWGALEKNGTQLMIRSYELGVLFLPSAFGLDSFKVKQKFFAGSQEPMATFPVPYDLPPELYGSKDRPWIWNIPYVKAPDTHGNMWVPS
#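 Steps: enzyme plus compound, 15 min RT; add biotin/phosphotyrosine-FITC oligonucleotide (15 nM final), react 5 min; add donor/acceptor beads (10 ug/ml final), 10 min; read AlphaScreen. Tdp1 at 1 nM final.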
# TDP1 cell CPT: DT40-hTDP1 cell growth loss with CPT | AID 686979 | Potency, µM (series often up to 46.2 µM), for the others: top-dose activity change, negative = growth inhibition, hits mostly inhibitors | chicken DT40 Tdp1-/-;hTDP1 cells + 20 nM CPT, ATP luminescence, 48 h | 420,000 compounds, 12% hits; note: % is set by controls: 0 for no effect and ±100 for the full control effect; nearly all actives have a fitted effect of over 55% in size
#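 Chicken DT40 Tdp1-/- cells complemented with human TDP1, 400 cells/well, exposed to compounds plus 20 nM camptothecin for at least 48 h at 37 C; viability read as ATP content by CellTiter-Glo luminescence.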
# DT40 TDP1 no CPT: qHTS for Inhibitors of human tyrosyl-DNA phosphodiesterase 1 (TDP1): qHTS in cells in absence of CPT | AID 686978, 2013 | Potency, µM (series often up to 46.2 µM), inactives show top-dose activity change, negative = growth inhibition, most hits filed as inhibitors | DT40 Tdp1-/- hTDP1 cells, no CPT, ATP luminescence, 48 h | 420,000 compounds, 15% hits; note: % is set by controls: 0 for no effect and ±100 for the full control effect; nearly all actives have a fitted effect of over 55% in size
#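 Compound effects on proliferation are scored in DT40 Tdp1-/-;hTDP1 cells in the absence of CPT. ATP levels (CellTiter-Glo luminescence) are recorded after a ≥48 hr, 37 °C incubation.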
# ClpP mod: qHTS Assay for Activators of ClpP; ATP-dependent Clp protease proteolytic subunit (Bacillus subtilis (strain 168)), P80244; purified B. subtilis ClpP, FRET peptide cleavage, 20 min; Potency, µM (highest dose often 57.5 µM), without a hit: top-dose activity change, negative = active; 340,000 compounds, 1.9% hits; AID 651965, 2013; active = well fitted falling curve with a large enough effect; inconclusive = small, poorly fitted or top-dose-only effect; inactive = no such curve, though single readings can be large or run the other way; note: the source files actives as falling curves though it sought activators and does not explain the sign; nearly all actives have a fitted effect of over 65% in size
#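 FRET quenching reversal measured ClpP activation: 10 microg/mL B. subtilis ClpP at pH 8 with the FRET-FV decapeptide, read at 430 nm after 320 nm excitation. The 20-min minus 0-min signal was scaled between DMSO/no-enzyme wells and ADEP (5.8 microM final).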
# An asterisk follows results filed as active; ? = inconclusive; · = no result given; [ ] = remark or other dose. Unless noted, calls come from the whole dose curve; as a rule, active = well fitted curve in the direction sought with a large enough effect; inconclusive = small, poorly fitted or top-dose-only effect, or another doubt; inactive = no such curve, though single readings can be large; an effect the other way counts as inactive or inconclusive. Potency is the fitted concentration of half-maximal effect.
SMILES,TDP1 inh,TDP1 cell CPT,DT40 TDP1 no CPT,ClpP mod
Cc1cc(-c2ccccc2)nc(N/N=C/c2ccc(O)cc2O)n1,9%,?,18µM*,·
CN1C(=O)C(N=Nc2ccc([N+](=O)[O-])cc2)SC1=S (stereo not given),·,7.3µM*,6.5µM*,·
CC(=O)c1ccc(OCCCC(=O)NCCc2ccc(C(F)(F)F)cc2)cc1,-15%,-11%,-22%,·
COc1cccc(CNC(=O)c2sc3nc(C)cc(C)c3c2-n2cccc2)c1OC,6%,23µM*,?,-2%
COc1ccccc1NC(=O)C[n+]1ccccc1C,4%,20%,5%,-1%
Cc1ccc(Nc2c(-c3ccc(C)s3)nc3cccc(C)n23)cc1,6%,13µM*,13µM*,4%
Cc1nnc2c(Nc3cccc(O)c3)nc3ccccc3n12,·,?,?,-6%
CCCCOCCCNC(=O)C[C@@H]1C[C@@]2(C(=O)OCC)CCC=C2N(Cc2cccc3ccccc23)C1=O,·,21µM*,18µM*,-1%
CCC(c1nnnn1-c1ccc2c(c1)OCCO2)N1CCN(c2ccc(C(F)(F)F)cc2[N+](=O)[O-])CC1 (stereo not given),·,15µM*,23µM*,1%
Cc1ccc(N2CC(C)Cn3c2nc2c3c(=O)n(CC(=O)O)c(=O)n2C)cc1 (stereo not given),6%,0%,15%,?
CCOC(=O)c1[nH]c(C)c(C(=O)Nc2ccc(C)c(Cl)c2)c1C,3%,16µM*,?,2%
COCCN(Cc1ccccc1)C(=S)Nc1ccc(OC(F)F)cc1,3%,0%,?,·
Cc1csc2c(N3CCC(C(=O)O)CC3)ncnc12,-1%,-5%,-5%,0%
O=[N+]([O-])c1ccc(O)c(/C=N/Nc2ncnc3c2cnn3-c2ccccc2)c1,·,3.7µM*,3.7µM*,-3%
COc1ccc(-c2nc3cnc(N4CCNCC4)nc3n(-c3ccccc3)c2=O)cc1,·,21µM*,15µM*,·
COc1ccc(-n2nnnc2C2CCN(S(=O)(=O)c3ccc(C)cc3)CC2)cc1,2%,13µM*,-76%,-2%
Cc1nn(C)cc1S(=O)(=O)Nc1ccc(C(F)(F)F)cc1,5%,-4%,16%,0%
COc1ccccc1N1CCN(C(C)C(=O)Nc2ccc(S(=O)(=O)N3CCOCC3)cc2)CC1 (stereo not given),-1%,?,13µM*,·
CCOC(=O)c1[nH]c(C)c(CCC(=O)N2CCN(c3cccc(C)c3C)CC2)c1C,14%,15µM*,18µM*,3%
Cc1ccc(C2=Nc3ccccc3N=C(c3ccco3)C2)c(O)c1,2%,-17%,-25%,1%
Cc1cc(C)nc(-n2nc(C)cc2NC(=O)CNC(C)c2ccccc2)n1 (stereo not given),4%,?,21µM*,-1%
COc1cccc(Nc2nc(-c3ccccc3)nc3ccccc23)c1,·,23µM*,?,·
O=[N+]([O-])c1ccc(NN=Cc2ccc(O)cc2O)nc1,·,3.3µM*,5.8µM*,·
N#Cc1ccccc1NC(=O)c1cnc(N2CCOCC2)c2ccccc12,5%,?,?,-13%
CSc1ncc(Cl)c(C(=O)Nc2nc3ccc(F)cc3s2)n1,5%,1%,4%,-1%
COc1ccc(CNc2ncnc3ccc(-c4ccccc4C#N)cc23)c(OC)c1,·,?,-9%,·
NC(=O)Cn1nnc(-c2ccc(NC(=O)c3ccc(F)cc3)cc2)n1,4%,18%,11%,·

# Screens deposited in PubChem BioAssay by National Center for Advancing Translational Sciences (NCATS).
